The record followed here is PubChem BioAssay (NCI).

Holding throughout (experiment): NCI-60 one-dose screen, 48 h (100 = growth as untreated, 0 = no growth, -100 = all killed)
Holding throughout (conditions): 10 µM unless noted

The test system of assay [1] is SR leukemia.
In assay [2] the test system is RPMI-8226 leukemia.
Assay [3] concerns OVCAR-8 ovarian.
Assay [4] deals with OVCAR-5 ovarian.
Assay [5] deals with OVCAR-4 ovarian.
The test system of assay [6] is SK-OV-3 ovarian.
Assay [7] relates to IGROV1 ovarian.
The subject of assay [8] is OVCAR-3 ovarian.
The test system of assay [9] is NCI/ADR-RES ovarian.

Structures are written as SMILES. About 83,000 compounds went through this panel and 20% of them were active in at least one assay; those are over-represented in the sample as a whole.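 A percent growth of 40 corresponds to 60% growth inhibition; 0 means no net growth; -100 means all cells died. Active threshold: below 10.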 Unmarked numbers belong to inactive results. Activity calls are given as the source filed them.

In the case of `Nc1ncnc2c1c(-c1cccc(OCc3ccccc3)c1)cn2C1CC(CN2CCC2)C1` (stereo unspecified), the growth was -17.7% (active) in assay [1]; -24% (active) in assay [2]; 34.9% in assay [3]; 36% in assay [4]; 57.4% in assay [5]; 40.2% in assay [6]. In addition, the growth in assay [7] was 22.4%; in assay [8] it was 58.8%; in assay [9] it was 35.4%.

Consider `COc1cc(Nc2c(C#N)cnc3cc(OCCCN4CCN(C)CC4)c(OC)cc23)c(Cl)cc1Cl`, for which the growth was 31.5% in assay [1]; 59.3% in assay [2]; 42.9% in [3]; 22.8% in assay [4]; 56% in assay [5]; 44.3% in assay [6]. For the same compound, the growth in assay [7] is 6.33% (active); in assay [8], 77.9%; in assay [9] it was 78.6%.

With `CNc1ncc2cc(-c3cc(NC(=O)NCCC(C)(C)C)c(F)cc3C)c(C)nc2n1`, the growth was 17.7% in [1]; 21% in assay [2]; 27% in assay [3]; 6.28% (active) in [4]; 33.2% in [5]; -26% (active) in [6]. For the same compound, the figures for the growth in assay [7], in assay [8] and in [9] were -10.2% (active), 54.5% and 24.7%, respectively.

Turning to `CCCCN1C(=O)c2cccc3c(-c4ccc5c(c4)ncn5C4CCCCC4)ccc(c23)C1=O`, the growth is 91.1% in assay [1]; 108% in assay [2]; 89.9% in assay [3]; 98.3% in [4]; 97.6% in assay [5]; 92.3% in assay [6]. For the same compound, the growth in assay [7] is 108%; in assay [8], 101%; in assay [9] it was 92.5%.

Take `CC/C(=C(\c1ccc(OCCN2CCCCCCC2)cc1)c1ccc(OC(=O)C2CCCCC2)cc1)c1ccc(Cl)cc1`: the growth was 78.5% in assay [1]; 107% in [2]; 100% in assay [3]; 89.9% in [4]; 108% in assay [5]; 111% in [6]. Besides, the values for the growth in assay [7], in assay [8] and in assay [9] were 103%, 99.1% and 105%, respectively.

For the compound `Cn1nccc1Nc1nccc(-c2ccn([C@H](CO)c3ccc(Cl)c(F)c3)c(=O)c2)n1`, the growth was 112% in assay [1]; 113% in [2]; 104% in [3]; 46.9% in [4]; 98.8% in assay [5]; 119% in assay [6]. Moreover, the growth in assay [7] is 82%; in assay [8], 115%; in [9] it was 89.7%.

For the compound `C/C(=C(/c1ccc(Cl)cc1)c1ccc(OCCN2CCCC2)cc1)c1ccccc1`, the growth was 7.27% (active) in [1]; 42.8% in assay [2]; 88.1% in [3]; 64.7% in assay [4]; 91.7% in [5]; 121% in assay [6]. The growth in assay [7] is 65.9%; in assay [8], 91.8%; in assay [9], 77.6%.

Regarding `O=C(N/N=C/c1ccc(Cl)cc1)c1cc(-c2cc3ccccc3o2)nn1-c1ccccc1`, the growth is 87.9% in assay [1]; 47.6% in assay [2]; 93.7% in assay [3]; 101% in [4]; 87.3% in assay [5]; 94% in assay [6]. For the same compound, the growth is 65.9% in assay [7], 106% in [8] and 93.4% in [9].

As to `CC1(O)CCC2CC3OC3(C)CCC3OC3(C)C(O)CC1C2(C)C` (stereo unspecified), the growth is 104% in [1]; 84.4% in assay [2]; 87.3% in assay [3]; 120% in [4]; 91.1% in assay [5]; 109% in assay [6]. For the same compound, the values for the growth in assay [7], in assay [8] and in assay [9] were 70%, 118% and 112%, respectively.

Take `Cc1cc2c(F)c(Oc3ncnn4cc(OC[C@@H](C)OC(=O)[C@H](C)N)c(C)c34)ccc2[nH]1`: the growth was 18.5% in assay [1]; 47.1% in [2]; 61.7% in [3]; 25.8% in assay [4]; 65.5% in assay [5]; 73.9% in [6]. Moreover, the growth is 20.8% in assay [7], 81.1% in [8] and 90.5% in [9].

On to `CC1(O)CC(c2nc(-c3ccc4ccc(-c5ccccc5)nc4c3)c3c(N)nccn23)C1` (stereo unspecified), for which the growth was 33.9% in [1]; 31.8% in assay [2]; 39% in assay [3]; 41.3% in [4]; 33.1% in [5]; 13.5% in assay [6]. Moreover, the growth in assay [7] is 40.1%; in [8], 56.6%; in assay [9], 41%.

In the case of `CCn1cc(-c2ccnc3[nH]c(-c4cccc(CN(C)C)c4)cc23)c(-c2ccc(NC(=O)N(C)C)cc2)n1`, the growth in assay [1] was -15.8% (active); in assay [2] it was 3% (active); in [3] it was 24.9%; in [4], 24.5%; in [5], 41.1%; in [6], -0.688% (active). Further, the growth in [7] is 26.3%; in assay [8], 48.1%; in assay [9], 72.4%.

For `CN1CCN(c2ccc(OC(F)(F)F)c(Nc3ncc4c(n3)-c3c(c(C(N)=O)nn3CCO)CC4)c2)CC1`, the growth is 4.81% (active) in assay [1]; 32.7% in assay [2]; 9.62% (active) in assay [3]; 19.9% in [4]; 71.5% in [5]; -3.27% (active) in [6]. Also, the growth in assay [7] was 25.1%; in assay [8], 41%; in assay [9], 12.9%.

Turning to `CO[C@H]1C[C@@H]2CC[C@@H](C)[C@@](O)(O2)C(=O)C(=O)N2CCCC[C@H]2C(=O)O[C@H]([C@H](C)C[C@@H]2CC[C@@H](OP(C)(C)=O)[C@H](OC)C2)CC(=O)[C@H](C)/C=C(\C)[C@@H](O)[C@@H](OC)C(=O)[C@H](C)C[C@H](C)\C=C/C=C/C=C/1C`, the growth is 13.1% in assay [1]; 34.8% in [2]; 34.3% in assay [3]; 60.7% in assay [4]; 28.6% in assay [5]; 12.2% in assay [6]. Further, the growth in assay [7] is 24.4%; in [8] it was 59.7%; in assay [9] it was 51.4%.
